Screening results as filed in PubChem BioAssay.
In the library only some 4.5% were active in any assay of this set; here they are far more common.
Rpn11 block = Rpn11 (PSMD14) deubiquitinase inhibitors, primary screen, biochemical, fluorescence polarization, uHTS. inhibition, % at 20 µM. AID 588493, 2011. 26S proteasome non-ATPase regulatory subunit 14 (Homo sapiens), O00487. human 26S proteasome, Ub4-pepOG fluorescence polarization; 20S core pre-blocked with epoxomicin. hit rate 0.59% among 360,000;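 active = inhibition at 20 µM, scaled to each plate's controls, above about 33%, limit read from the data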
Target sequence (O00487 whole entry, looked up): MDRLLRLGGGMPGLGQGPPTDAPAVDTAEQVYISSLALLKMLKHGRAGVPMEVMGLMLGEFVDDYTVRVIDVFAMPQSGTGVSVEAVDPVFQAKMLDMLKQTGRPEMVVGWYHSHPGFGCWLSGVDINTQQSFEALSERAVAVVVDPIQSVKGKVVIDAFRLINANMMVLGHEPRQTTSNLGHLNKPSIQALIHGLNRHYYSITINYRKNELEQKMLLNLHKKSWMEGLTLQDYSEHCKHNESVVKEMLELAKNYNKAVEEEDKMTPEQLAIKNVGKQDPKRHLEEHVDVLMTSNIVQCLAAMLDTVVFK
TPT1 inhibitor = Candida albicans TPT1 enzyme inhibitors, primary screen, biochemical, fluorescence polarization | tRNA 2'-phosphotransferase TPT1 (Candida albicans SC5314) | recombinant caTPT1, FP RNA substrate dephosphorylation | inhibition, % at 5 µM | hit rate 0.81% among 300,000;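 active = inhibition above the mean of all tested compounds plus 3 SD, set per screening campaign, cut at about 24% in these data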
GRIN3A LBD mod = binders of NR3A ligand-binding domain, primary screen, biophysical, differential scanning fluorimetry, uHTS; Glutamate receptor ionotropic, NMDA 3A (GRIN3A) ligand-binding domain; NR3A LBD differential scanning fluorimetry, Tm shift; 0% = protein alone, 100% = glycine-bound protein; Tm shift relative to glycine control, % at 25 µM; hit rate 2.5% among 340,000;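 active = melting temperature shift of at least 10% of the positive control shift, at one fixed dose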
EBNA-1 inh = EBNA-1 DNA-binding inhibitors, primary screen, biochemical, fluorescence polarization | hit rate 0.34% among 300,000 | inhibition, % at 14.8 µM; in the data active = inhibition above about 28%
dFosB act-1 = activators of delta FosB homodimer, primary screen, biochemical, fluorescence polarization, TAMRA-CDK5 oligo, single point; Protein FosB (Mus musculus), P13346; purified delta FosB; percent of positive-control signal above neutral wells; activation, % at 25 µM; hit rate 0.99% among 340,000; AID 493131, 2011;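 active = mean activation above about 17%, with every replicate also reaching it, limit read from the data, passing the limit was not always enough; inconclusive = only one of the two conditions met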
ZTA DNA inh = counter-screen for EBNA-1 inhibitors: inhibitors of Epstein-Barr virus ZTA | P03206 | inhibition, % at 11 µM | ZTA-DNA binding, fluorescence polarization | hit rate 0.15% among 320,000; in the data active = inhibition above about 33%
Target sequence (P03206 whole entry, looked up): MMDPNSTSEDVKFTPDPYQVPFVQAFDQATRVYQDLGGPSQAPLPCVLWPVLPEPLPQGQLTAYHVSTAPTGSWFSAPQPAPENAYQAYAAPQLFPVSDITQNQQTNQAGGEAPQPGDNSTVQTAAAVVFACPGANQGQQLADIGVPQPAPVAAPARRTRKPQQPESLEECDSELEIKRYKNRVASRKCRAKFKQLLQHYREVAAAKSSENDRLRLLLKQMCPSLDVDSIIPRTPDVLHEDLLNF
dFosB act-2 = activators of mouse delta FosB DNA binding, confirmation, biochemical, fluorescence polarization, TAMRA-CDK5 oligo, cherry-picked samples; shares compounds with dFosB act-1; purified delta FosB; normalised: neutral wells 0, positive control 100; activation, % at 24.9 µM; 2,400 tested, under 10 active; AID 588690, 2011;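 active = highest replicate activation at or above 34% and every replicate reaching that threshold; inconclusive = meets only one of the two criteria; inactive = meets neither criterion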;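 note: higher polarization means more probe DNA bound by delta FosB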
A number is an active result; - = inactive; ? = inconclusive; . = no result shown.

SMILES	Rpn11 block	TPT1 inhibitor	GRIN3A LBD mod	EBNA-1 inh	dFosB act-1	ZTA DNA inh	dFosB act-2
Cc1ccc(NC(=O)c2c(C)nc3ccccn23)cc1C	-	-	-	-	-	-	.
C/C(=N\NC(=O)c1nnn(-c2nonc2N)c1C(C)C)c1ccc2ccccc2c1	-	-	-	-	41	-	-
Cc1ccc(C)c(NC(=S)NC(NC(=O)Cc2cccc3ccccc23)C(Cl)(Cl)Cl)c1 (stereo unspecified)	-	-	-	-	28	-	-
COc1ccc(C2=NN(C(=O)c3cccc([N+](=O)[O-])c3)C(c3cccc([N+](=O)[O-])c3)C2)cc1 (stereo unspecified)	-	-	-	-	-	-	.
O=C(COC(=O)c1ccc2c(c1)C(=O)N(Cc1ccncc1)C2=O)Nc1cccc2ccccc12	-	-	-	-	27	-	-
CCOc1cc(/C=N/N=C(/N)c2nonc2N)cc(Br)c1OCc1ccc(Cl)cc1	-	-	-	-	34	-	-
Cc1cc(C(=O)OCC(=O)Nc2cccc(S(=O)(=O)N(C)C)c2)c2ccccc2n1	-	-	-	-	-	-	.
COc1cccc(C(=O)OCC(=O)c2c(N)n(C)c(=O)n(C)c2=O)c1	-	.	-	.	-	-	.
NC(=O)COC(=O)c1oc2ccccc2c1CSc1ccc(Cl)cc1	-	-	-	-	18	-	-
O=C(Nc1cnccn1)Nc1ccc(Cl)cc1Cl	-	-	-	-	34	-	-
O=C(Nc1cccc(Cl)c1)c1cc2c(=O)n3ccccc3nc2s1	-	-	-	-	-	-	.
CC(C)CCC(O)(CCC(C)C)C(=O)NN1CCCCC1	-	-	-	-	-	-	.
CNC(=O)Cc1csc2ccc(Cl)cc12	-	-	-	-	-	-	.
O=C(/C=C/c1cc2c(cc1Br)OCO2)NCc1ccc(F)cc1	-	-	-	-	25	-	-
NC(=O)c1ccc(NC(=O)CSC2=Nc3ccccc3C3CC=NN23)cc1 (stereo unspecified)	-	-	-	-	25	-	-
O=C(Cn1cc(C(F)(F)F)cc(Cl)c1=O)NCc1ccc(Cl)cc1Cl	-	-	-	-	46	-	-
COc1ccc(C(=O)Nc2ccc(-c3nnn(CC(=O)N4CCN(C(=O)c5ccco5)CC4)n3)cc2)cc1	-	-	-	-	67.7	-	-
NC(=O)c1cc(-c2ccccc2)nc2ccc(Br)cc12	-	-	-	-	22.9	-	-
CC(=O)c1cccc(NS(=O)(=O)c2ccc(N/C=C\C(=O)c3ccc(C)cc3)cc2)c1	-	-	-	-	23	-	-
O=S1(=O)CCC(n2nccc2-c2ccccc2)C1 (stereo unspecified)	-	-	-	-	-	-	.
O=C1/C(=C/c2cccs2)SC(=S)N1CCC(=O)N1CCCCC1CCO (stereo unspecified)	-	-	-	-	-	-	.
COc1ccc(-c2csc(NC(=S)NC(=O)c3ccco3)n2)cc1	-	-	-	-	47.1	-	-
N/C(=N\OC(=O)COc1ccc(Cl)cc1Cl)c1cccnc1	-	-	-	-	24.3	-	-
CN(C)c1ccc(/C=C2/NC(=O)NC2=O)cc1	-	-	-	-	-	-	.
Cc1c(C(=O)Nc2ccc(F)cc2)cn2c(nc3ccccc32)c1C#N	-	-	-	-	33	-	-
SMILES	Rpn11 block	TPT1 inhibitor	GRIN3A LBD mod	EBNA-1 inh	dFosB act-1	ZTA DNA inh	dFosB act-2
CSc1nsc(SC)c1NC(=O)Nc1ccccc1C	-	-	-	-	33.2	-	-
COc1ccc(Nc2oc(COc3ccc(Cl)cc3)nc2C#N)cc1	-	-	-	-	22.3	-	-
O=C(Nc1ccc(S(=O)(=O)Nc2cnc3ccccc3n2)cc1)c1cccc(OC(F)F)c1	-	-	11	-	57	-	-
COCCn1c(SCC(=O)Nc2cc(C)on2)nc2ccccc2c1=O	-	.	-	.	-	-	.
CCCCn1nnnc1C(C1CC1)N1CCN(C/C=C/c2ccccc2)CC1 (stereo unspecified)	-	.	.	.	.	.	.
COc1cccc(CN2CCNC(=O)C2CC(=O)N2CCCCO2)c1OC (stereo unspecified)	-	-	-	-	-	-	.
N#CNC(N)=Nc1cccc(Cl)c1	-	-	-	-	22	-	-
CC(NC(=O)COC(=O)c1cc2ccccc2cc1O)c1ccccc1 (stereo unspecified)	-	.	-	.	24.0	.	-
Nc1ccc(Sc2ccccc2CC(=O)O)cc1	.	-	.	-	.	-	.
NC(N)=Nc1nc(-c2ccccc2)c2cc(F)ccc2n1	-	-	-	-	-	-	.
O=C(O)CSc1cc(C(=O)c2ccccc2O)cn2c(=O)c3c4c(sc3nc12)CCCC4	-	.	-	.	-	.	.
CCCn1ncc(C(=O)NC2CCCN(Cc3ccc(Cl)cc3)C2)c1C (stereo unspecified)	-	-	-	-	-	-	.
Cc1cc(C)c(S(=O)(=O)N2CCc3ccccc32)c(C)c1	-	-	-	-	27	-	-
CCOC(=O)[C@H]1[C@H]2COc3ccc(OC)cc3[C@@H]2N2C(=O)CN(Cc3ccc(OC)cc3)C(=O)[C@@]12C	-	.	-	.	-	-	.
CCn1c(=O)c(CCC(=O)NCC2CCCO2)c(C)c2c(C)nn(-c3ccccc3)c21 (stereo unspecified)	-	-	-	-	-	-	.
Cc1ccc(NC(=O)CSC2=C(C#N)C(c3ccc4c(c3)OCO4)CC(=O)N2)cc1C (stereo unspecified)	-	-	-	-	46.5	-	-
COc1ccc2cc1Oc1ccc(cc1)C[C@H]1c3cc(c(OC)cc3CCN1C)Oc1c(OC)c(OC)cc3c1[C@H](C2)N(C)CC3	-	-	-	-	26	-	?
CCOc1ccccc1N(CC(=O)Nc1ccc(S(=O)(=O)N2CCOCC2)cc1)S(=O)(=O)c1ccccc1	-	-	-	-	53	-	-
O=S(=O)(c1ccc(Cl)cc1)N1CCC(N2CCOCC2)CC1	-	-	-	-	-	-	.
CCCc1nn2c(=O)cc(CSCC(=O)Nc3ccc(OC)cc3)nc2s1	-	-	-	-	-	-	.
CCC(C)(C)C1CCC2(CC1)NC(=O)N(CC(=O)N1CCN(S(=O)(=O)c3cc(C)ccc3C)CC1)C2=O (stereo unspecified)	-	-	-	-	45	-	-
COc1ccc2cc(C)c3nnc(SCC(=O)Nc4nc(-c5ccccc5)cs4)n3c2c1	-	-	-	-	41	-	-
COc1ccc(-c2ccc(/C=N/NC(=O)c3cccnc3)o2)c([N+](=O)[O-])c1	-	.	-	.	50.2	.	-
Cc1c(-c2nc(N)nc(Nc3ccc(F)cc3)n2)oc2ccccc12	-	-	-	-	70.7	-	-
